Reference: PubChem BioAssay (EPA / NIEHS)
Activity calls are given as the source filed them. Rule for the calls: active = hit-call score of the fitted dose curve at least 0.9, where 1 is the maximum; inactive = score below 0.9.

biological target: Transcriptional activator Myb (Homo sapiens) (UniProt P10242); test: ATG_Myb_CIS: Attagene CIS-FACTORIAL HepG2 Assay for human Myeloblastosis (Myb) Proto-Oncogene Transcription Factor (AID 2282986); details: HepG2 Attagene CIS-FACTORIAL Myb reporter transcription; actives raise or lower the signal
Outline: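 HepG2 cells were transiently transfected with cis-regulated multiple reporter transcription units reflecting endogenous Myb activity, then exposed to compound for 24 hours. Reporter mRNA was measured by RT-PCR with capillary electrophoresis; bidirectional fitting versus DMSO baseline.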

Chain of Transcriptional activator Myb (Homo sapiens) (P10242 whole entry, looked up): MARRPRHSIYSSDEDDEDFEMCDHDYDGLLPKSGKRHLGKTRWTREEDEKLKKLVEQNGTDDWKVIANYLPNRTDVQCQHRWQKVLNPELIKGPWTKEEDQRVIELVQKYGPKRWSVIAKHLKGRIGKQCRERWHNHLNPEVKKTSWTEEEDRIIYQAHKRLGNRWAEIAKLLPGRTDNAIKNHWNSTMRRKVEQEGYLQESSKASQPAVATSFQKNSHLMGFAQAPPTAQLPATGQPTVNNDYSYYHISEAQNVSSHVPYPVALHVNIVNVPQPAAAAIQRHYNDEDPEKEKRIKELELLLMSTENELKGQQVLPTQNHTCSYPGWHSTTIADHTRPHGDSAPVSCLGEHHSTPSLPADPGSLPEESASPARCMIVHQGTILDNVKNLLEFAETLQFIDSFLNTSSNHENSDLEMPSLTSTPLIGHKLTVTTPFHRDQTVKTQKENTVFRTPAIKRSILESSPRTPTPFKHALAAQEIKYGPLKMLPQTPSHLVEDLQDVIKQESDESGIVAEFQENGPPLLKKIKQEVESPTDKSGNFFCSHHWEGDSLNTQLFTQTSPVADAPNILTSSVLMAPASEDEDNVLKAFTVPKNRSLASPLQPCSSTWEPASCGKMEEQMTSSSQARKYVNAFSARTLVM

outcome, inactive:
CN(C)c1ccncc1, CC1(C)CCC[C@]2(C)[C@H]3CCO[C@]3(C)CC[C@@H]12, CCC1CCCCC1, OCc1ccc(Cl)cc1Cl, Cc1occc(=O)c1OC(=O)C(C)C, Oc1ccc2cc(SSc3ccc4cc(O)ccc4c3)ccc2c1, CCOC(=O)COC(=O)c1cc(Oc2ccc(C(F)(F)F)cc2Cl)ccc1[N+](=O)[O-], CCOc1ccccc1O, CCOc1ccc(NC(=O)CC(C)=O)cc1, COCCOC(=O)c1ccccc1C(=O)OCCOC, OCCOCCN1CCN(C2=Nc3ccccc3Sc3ccccc32)CC1, CC(C)c1ccccc1O, CCCCCCCCCCCC(=O)OCC(O)CO (stereo not drawn), C=C(C)C1CC=C(C)C(=O)C1 (stereo not drawn), CCCCCCOCCOCCO, CCCCCCOC(=O)C(C)C, O=C1NC2NC(=O)NC2N1 (stereo not drawn), C=CC(=O)OCCC#N, CC(=O)c1ccccn1, CCCC(O)C(O)CO (stereo not drawn), CC(C)CC(C)CC(O)CC(C)C (stereo not drawn), COc1ccccc1[N+](=O)[O-], CCOc1ccc(N=Nc2ccc(C=Cc3ccc(N=Nc4ccc(OCC)cc4)cc3S(=O)(=O)O)c(S(=O)(=O)O)c2)cc1, COC(CC(C)CCCC(C)(C)O)OC (stereo not drawn), CC(C)NCC(O)COc1ccc(CC(N)=O)cc1 (stereo not drawn), CC(C)(CO)[C@@H](O)C(=O)NCCC(=O)O, COc1ccc(COC(C)=O)cc1, CCc1ccc(O)c(OC)c1, O=C1OC(=O)c2c(Br)c(Br)c(Br)c(Br)c21, C[C@@H]1CCN(C(=O)[C@H](CCCN=C(N)N)NS(=O)(=O)c2cccc3c2NC[C@H](C)C3)[C@@H](C(=O)O)C1, COC(=O)c1ccc(C)cc1C1=NC(C)(C(C)C)C(=O)N1 (stereo not drawn) (tested in a mixture with another compound), COS(=O)(=O)O, COc1cccc(OC)c1O, CCCC(=O)C(CC)Sc1ccoc1C (stereo not drawn), COC(=O)Nc1ccc(Cl)c(Cl)c1, Cc1ncc([N+](=O)[O-])n1CCO, O=CCc1ccccc1, CCCCSCCCC
